Sampled rows, rich in hits. Any-hit rate of the full collection: about 7.8%.
LASV entry inh: Lassa virus entry inhibition; Lassa virus pseudotype entry inhibition, cell reporter; Potency, µM (top dose mostly 37.9 µM), without a hit: at the highest dose activity change, negative = inhibition, actives largely listed as inhibitors; 300,000 compounds, 1.2% hits; calls by dose curve; tested in HEK293 cells; further: potency means the concentration at half of the fitted maximal effect; nearly all actives have a fitted effect of over 50% in size
VACV mCherry inh: inhibitors of vaccinia virus infection (mCherry reporter signal). Vaccinia virus mCherry reporter infection, fluorescence. Potency, µM (titrated, usually from 36.5 µM), for the others: at the top dose activity change, negative = inhibition, hits mostly inhibitors. 310,000 compounds, 0.63% hits. AID 720579; calls by dose curve; tested in A549 cells; further: potency means the concentration at half of the fitted maximal effect; nearly all actives have a fitted effect of over 35% in size
Vaccinia Venus: inhibitors of vaccinia virus (Venus reporter); Vaccinia virus Venus reporter expression, fluorescence; 330,000 compounds, 0.46% hits; AID 720580; Potency, µM (top dose mostly 36.5 µM), for the others: at the highest dose activity change, negative = inhibition, actives largely listed as inhibitors; calls by dose curve; tested in A549 cells; further: potency means the concentration at half of the fitted maximal effect; nearly all actives have a fitted effect of over 30% in size
HCV inh: blocks hepatitis C virus | Huh7.5.1 HCVcc-Cre infection, luciferase reporter, 44 h | Potency, µM (doses to about 41.8 µM), for inactives: top-dose activity change, negative = inhibition, most hits filed as inhibitors | 340,000 compounds, 3.4% hits; active means well fitted inhibition curve with a large enough effect; inconclusive means small, poorly fitted or top-dose-only effect, or another doubt; inactive means no such curve, though single readings can be large or run the other way; further: potency means the concentration at half of the fitted maximal effect
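Infectious HCVcc-Cre (~0.5 moi) was added to cells just after compound, with cells seeded 4 h earlier at 1,000 per well. Luciferase activity after 44 h culture reported infection; substrate was incubated 15 min at room temperature before reading.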
HCMV inh: blocks human cytomegalovirus replication; HFF cells, HCMV-luciferase reporter, 72 h; active compounds read low; activity change, negative = inhibition, % at 57.5 µM; 410,000 compounds, 4.5% hits; AID 1259415; in the data active means activity change below about -60%; inconclusive means no clear call, values can overlap the other calls; inactive means above about -39%
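Two-dose cell screen: HFF monolayers treated with compounds and infected with luciferase-expressing HCMV at 1 PFU/cell, 72 h at 37C, then lysed for luciferase measurement.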
MARV entry inh: blocks Marburg virus binding to or entry into cells; Marburg virus pseudotyped entry inhibition, cell reporter; Potency, µM (titrated, usually from 37.8 µM), without a hit: at the highest dose activity change, negative = inhibition, most hits filed as inhibitors; 300,000 compounds, 1.8% hits; AID 540276; calls by dose curve; tested in HEK293 cells; further: potency means the concentration at half of the fitted maximal effect
* hit, by the source's call; i = inactive; ? = inconclusive; nt = no result given; ! = repeats disagree; [ ] = another dose, or the depositor's remark. On the % scale 0 is the no-effect control and ±100 the full control effect.

SMILES	LASV entry inh	VACV mCherry inh	Vaccinia Venus	HCV inh	HCMV inh	MARV entry inh
CCOC(=O)[C@@]1([C@@H](NC(=O)OC)c2cccc(F)c2)CCCC1=O	nt	nt	nt	nt	nt	-13.4%[14.2 µM]
CCN(CC)C(=O)c1ncn(C)c1C(=O)N(CC)CC	nt	-14.4%	-8.2%	11.1%	-66.4*	nt
COc1ccc(C(CNC(=O)c2cc3c(s2)CCC(C)C3)N2CCCC2)cc1 (centres undefined)	nt	nt	nt	10µM*	?	nt
COc1ccccc1OCc1ccc(C(=O)Nc2ccccc2)cc1	nt	nt	nt	?	-39.3	nt
COCCCNC(=O)[C@@H](C)N1Cc2ccc(-c3cccc(F)c3)nc2C1=O	nt	nt	nt	nt	-21.6	nt
Cc1ccc(-n2nnnc2Sc2ccc(S(=O)(=O)NCCN(C)C)cc2[N+](=O)[O-])cc1	?	?	11.2µM*	10µM*	-100.0*	9.2µM*
Fc1ccc(F)c(NC(=S)NCCc2ccccc2)c1	?	-3.7%	-1.6%	-13.7%	-66.1*	?
Cc1ccc(CNC(=O)CN2C(=O)C3CCCCN3c3ccc(C(=O)N(C)C)cc32)cc1 (centres undefined)	5.7%[46.1 µM]	-2.1%	-7.3%	nt	0.9	nt
O=C(O)C[C@H]1SC(=Nc2cccc(C(F)(F)F)c2)NC1=O	nt	nt	nt	nt	nt	-21.6%[46.1 µM]
Cc1c(C(=O)OCCOc2ccccc2)[nH]c2c1C(=O)CC(c1ccccc1)C2 (centres undefined)	-23.3%[46.1 µM]	?	-29.4%[7.34 µM]	nt	-36.7	?
CCOC(=O)CN1C(=O)C2(CC(C)=C[C@@H](C)O2)c2c(Br)cccc21 (some centres undefined)	?	nt	nt	nt	nt	2.9%[14.2 µM]
COC(=O)[C@]1(S(=O)(=O)c2ccccc2)CC(=O)N(Cc2ccccc2)[C@@H]1c1ccccc1	nt	nt	nt	nt	-1.5	nt
O=C(NC(=S)Nc1cnc2ccccc2c1)c1ccccc1	nt	nt	nt	14.5%	-13.0	nt
CCCCCCN1C[C@H](n2cc(-c3ccc(F)cc3)nn2)[C@@H](O)C[C@@H]1c1ccc(C)cc1	nt	28.2µM*	?	nt	-80.6*	nt
CCOC(=O)Cc1ccc(NC(=O)c2ccc([N+](=O)[O-])cc2)cc1	-19.8%	nt	nt	-10.8%	-33.1	-19.1%
COc1ccccc1N1CCN(C2CCN(C(=O)c3ccc(F)cc3)CC2)CC1	-10.9%	-12.0%	-12.9%	9.2%	-15.5	1.6%
CCOP(=O)(OCC)c1nc(-c2ccc(C)cc2)oc1NCc1ccccc1	-15.2%	-22.2%	-0.1%	-21.8%	-60.6*	?
CCCCNC(=S)Nc1ccc(SC(F)F)cc1	?	-22.7%	-26.4%	11.2µM*	-0.2	?
CCCNC(=S)Nc1ccccc1	nt	i	-9.7%	8.5%	-64.9*	nt
O=C(Nc1ccc(Cn2cccn2)cc1)c1ccc(COc2ccccc2Br)cc1	?	?	?	12.6µM*	-83.4*	-13.7%[46.1 µM]
COc1ccc(CCNC(=O)C(=O)NCC2OCCCN2S(=O)(=O)c2cc(C)ccc2C)cc1 (centres undefined)	-11.0%	-24.7%	-18.3%	?	-67.2*	-28.7%
CN(Cc1ccccc1)C(=O)c1ncn(C)c1C(=O)N(C)Cc1ccccc1	nt	-4.3%	-7.5%	-2.2%	-4.2	nt
CCN1C(=O)CCN(C2CCCC2)c2nc(Nc3ccc(C(=O)NC4CCN(C)CC4)cc3OC)ncc21	nt	?	?	29.1%[8.37 µM]	-72.9*	nt
CCOc1ccc2ncc(S(=O)(=O)c3ccc(C)cc3)c(N3CCC4(CC3)OCCO4)c2c1	?	-28.6%	?	?	-89.8*	?
Cc1c([N+](=O)[O-])cnc2ccccc12	nt	i	-16.5%	nt	nt	nt
SMILES	LASV entry inh	VACV mCherry inh	Vaccinia Venus	HCV inh	HCMV inh	MARV entry inh
CCn1c(=O)c(C(=O)NNC(=O)c2ccccc2Cl)c(O)c2ccccc21	?	-22.8%	-6.5%	14.1µM*	?	0.8%[46.1 µM]
CNC(=O)c1sc(N2N=C3/C(=C/c4ccccc4)CCCC3C2c2ccccc2)nc1C (centres undefined)	?	nt	nt	10µM*	-39.1	?
Cc1ccc(S(=O)(=O)Nc2ccc3c(c2)nc2n3CCN(Cc3ccccc3)C2)cc1	?	nt	nt	15.8µM*	-16.4	?
O=C(c1ccncc1)N1CCCC(N2CCN(c3cccc(C(F)(F)F)c3)CC2)C1 (centres undefined)	nt	nt	nt	6.7%	-31.0	nt
CCC1CCc2sc(C(=O)NCC(c3ccccc3OC)N3CCCC3)cc2C1 (centres undefined)	nt	nt	nt	7.08µM*	?	nt
O=C(CCN1CCCCC1)Nc1ccc(Br)cc1C(=O)c1ccccc1	-9.1%[46.1 µM]	i	-12.9%	?	?	12.6µM*
CCc1c(C)nc2nncn2c1Nc1ccc(C)c(F)c1	-25.0%[46.1 µM]	-10.6%	-15.2%	nt	0.3	0.0%[46.1 µM]
CCOC(=O)c1cc(OC(=O)c2cc(OC)cc(OC)c2)n(-c2ccccc2)n1	3.0%[46.1 µM]	3.1%	-1.6%	nt	-12.4	17.5%[46.1 µM]
COc1ccc(NC(=S)NC(NC(=O)CF)C(Cl)(Cl)Cl)cc1[N+](=O)[O-] (centres undefined)	nt	i	-20.0%	-20.4%	10.5	nt
N#Cc1ccccc1NC(=O)c1ccccc1OCC(=O)Nc1ccc2c(c1)oc1ccccc12	6.3%	-11.5%	-4.2%	-16.7%	20.8	?
CCN1CCN(c2cc(C)c3cc(NC(=S)N4CCCC(C)C4)ccc3n2)CC1 (centres undefined)	?	?	-10.9%	?	-71.2*	7.94µM*
CCN(CCCC(=O)c1ccc(F)cc1)CCc1ccccc1	?	-17.6%	-20.4%	18.7%	-9.0	3.55µM*
COc1ccc(N=c2nc(-c3ccccc3)n(-c3ccc(C)cc3)s2)cc1	nt	11.2µM*	?	nt	nt	nt
COc1ccc(NC(=O)c2nn(C)cc2[N+](=O)[O-])cc1	nt	nt	nt	0.0%	-28.8	nt
Cn1nc(C(=O)NCc2ccccc2Cl)c2c1-c1ccccc1SC2	-12.2%[46.1 µM]	-3.1%	8.4%	nt	-34.1	-27.1%[46.1 µM]
COCCn1c(-c2cc(OC)c(OC)c(OC)c2)nc2oc3ccccc3c(=O)c2c1=O	5.8µM*	nt	nt	?	-64.7*	?
Cc1nc(NC(=O)c2ccc([N+](=O)[O-])cc2Cl)sc1C(=O)N(C)C	-2.0%	-9.8%	-2.8%	1.1%	0.9	-31.2%
CCN1CCN(c2cc(C)c3cc(NC(=S)N4CC(C)CC(C)C4)ccc3n2)CC1 (centres undefined)	-27.1%	?	?	?	?	?
CCc1cc(-c2cnnn2CCc2c[nH]c3ccccc23)ccc1-c1cn(CC(C)C)nn1	7.91µM*	-14.8%	-28.3%	nt	-19.3	nt
Cc1ccc(NC(=O)c2nn(C34CC5CC(CC(C5)C3)C4)cc2[N+](=O)[O-])cc1	-18.4%	nt	nt	?	-75.6*	?
Cc1ccc(C)c(S(=O)(=O)Nc2cc(SCC(=O)O)c(O)c3ccccc23)c1	?	i	-2.2%	?	nt	?
COc1ccccc1CCNC(=O)C(=O)NCC1OCCCN1S(=O)(=O)c1ccc(F)cc1C (centres undefined)	?	-9.7%	15.7%	10µM*	-75.1*	-19.6%

Screening results deposited in PubChem BioAssay by National Center for Advancing Translational Sciences (NCATS).
